In PubChem BioAssay (NCATS):
Inconclusive results are not listed. Where a call stands in place of a potency, no number is given. Activity calls are given as the source filed them. Calls come from the whole dose curve; as a rule, active = well fitted curve in the direction sought with a large enough effect; inconclusive = small, poorly fitted or top-dose-only effect, or another doubt; inactive = no such curve, though single readings can be large; an effect the other way counts as inactive or inconclusive.

How the values were obtained:
[1] = qHTS to identify inhibitors of the type 1 interferon - major histocompatibility complex class I in skeletal muscle: primary screen against the NCATS Pharmaceutical Collection (AID 1347407);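 note: luminescence of HiBiT knocked into endogenous HLA-B as interferon-induced MHC class I level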; note: potency is the fitted concentration of half-maximal effect
Summary of the method: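 Immortalized human myoblasts (C25cl48) with HiBiT knocked into endogenous HLA-B*08:01 were stimulated with 4 ng/ml IFN-beta and treated with compounds (8-point, 1:5, top 46 uM final) for 24 h at 37 C; HiBiT lytic luminescence read.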

[2] = qHTS to identify inhibitors of the type 1 interferon - major histocompatibility complex class I in skeletal muscle: primary screen against the NCATS Mechanism Interrogation Plate v5.0 (MIPE) Libary (AID 1347411); note: nearly all actives have a fitted effect of over 65% in size
Summary of the method: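 Seed engineered human myoblasts (HLA-B HiBit) in medium without dexamethasone containing 4 ng/ml IFN-beta; after 1 hr add compound titrations (top 46 uM final). Incubate 24 hrs at 37 C, lyse 10 min with HiBiT reagent, read luminescence.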

[3] = target: Protein phosphatase 1D (Homo sapiens) (UniProt O15297); assay: Rhodamine-PBP qHTS Assay for Modulators of WT P53-Induced Phosphatase 1 (WIP1) (AID 1347425)
Sequence of Protein phosphatase 1D (Homo sapiens) (O15297 whole entry, looked up): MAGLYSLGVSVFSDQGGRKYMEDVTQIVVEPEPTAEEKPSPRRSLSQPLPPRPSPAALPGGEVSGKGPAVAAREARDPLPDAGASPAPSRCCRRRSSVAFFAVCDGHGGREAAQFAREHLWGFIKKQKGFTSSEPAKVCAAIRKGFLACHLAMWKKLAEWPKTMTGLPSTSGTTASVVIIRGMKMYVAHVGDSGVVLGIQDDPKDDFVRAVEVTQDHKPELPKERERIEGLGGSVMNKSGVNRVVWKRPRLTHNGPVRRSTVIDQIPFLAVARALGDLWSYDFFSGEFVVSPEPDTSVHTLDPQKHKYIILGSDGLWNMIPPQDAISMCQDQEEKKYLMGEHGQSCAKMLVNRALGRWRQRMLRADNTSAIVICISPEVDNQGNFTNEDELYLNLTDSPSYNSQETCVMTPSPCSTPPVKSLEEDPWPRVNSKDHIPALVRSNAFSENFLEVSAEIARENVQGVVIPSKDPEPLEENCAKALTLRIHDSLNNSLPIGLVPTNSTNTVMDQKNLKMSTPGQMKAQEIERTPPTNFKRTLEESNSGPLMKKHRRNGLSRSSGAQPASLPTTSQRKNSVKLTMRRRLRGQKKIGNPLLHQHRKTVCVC
Summary of the method: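 Read-out: Rhodamine-PBP fluorescence (ex 525/em 598 nm) for released Pi, read each minute for 11 min after adding 10 uM VEPPL-pS-QETFS; signal taken as f1 minus pre-substrate f0. Enzyme 5 nM WIP1 with 1 hr room-temperature compound preincubation.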

[4] = target: Calcium and integrin-binding protein 1 (Homo sapiens) (UniProt Q99828); assay: Primary qHTS for Identification of Calcium Integrin Binding Protein 1 (CIB1) Competitor (AID 1508620);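 note: GST tagged CIB1 binding a fluorescein labelled alphaIIb integrin peptide tracer; top concentration of the series differs between compounds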
Sequence of Calcium and integrin-binding protein 1 (Homo sapiens) (Q99828 whole entry, looked up): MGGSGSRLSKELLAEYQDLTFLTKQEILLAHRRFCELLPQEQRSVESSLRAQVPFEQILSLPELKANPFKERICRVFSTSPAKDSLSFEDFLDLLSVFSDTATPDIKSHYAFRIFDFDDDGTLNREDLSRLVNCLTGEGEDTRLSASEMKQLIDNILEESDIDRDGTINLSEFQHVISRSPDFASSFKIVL
Summary of the method: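 Fluorescence polarization competition: GST-tagged CIB1 (1 uM final) preincubated with compound 15 min at room temperature, then FITC-labelled alphaIIb peptide (100 nM final) added. After 15 min at room temperature, polarization read at Ex 480/Em 540.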

[5] = target: Protein phosphatase 1D (Homo sapiens) (UniProt O15297); assay: RapidFire Mass Spectrometry qHTS Assay for Modulators of WT P53-Induced Phosphatase 1 (WIP1) (AID 1347424); note: potency is the fitted concentration of half-maximal effect
Summary of the method: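 RapidFire MS readout of dephosphorylated VEPPL-S-QETFS product, with 1 uM isotope-labelled peptide standard. Reaction: 10 nM WIP1, 2 uM phosphopeptide substrate, 5 min, room temperature, after 1 h compound preincubation; stopped with 0.5% formic acid.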

[6] = Primary qHTS for inhibitors of La Crosse Virus (LACV) - induced cell death in SH-SY5Y cells (AID 1508616);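 note: top concentration of the series differs between compounds; higher means more rescue of cells from virus-induced death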
Summary of the method: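 SH-SY5Y, 6000 cells/well; cpd via pin tool in DMSO; LACV 0.01 MOI; 6 d 37C 5% CO2; ATPLite, 5 min RT; luminescence normalized to ±virus DMSO controls.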

[7] = qHTS for inhibitors of adenylyl cyclases using a fission yeast platform: a pilot screen against the NCATS LOPAC library (AID 1347410)
Summary of the method: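 S. pombe CHP2027 (AC9-GNAS-PDE4D2) carrying a PKA-repressed fbp1-GFP reporter was exposed to LOPAC compounds (final up to 57 µM) for 18 h at 30C in the dark, in EMM with histidine, lysine and uracil; GFP gain-of-signal read by laser scanning cytometry.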

[8] = target: Single-stranded DNA cytosine deaminase (Homo sapiens) (UniProt Q9GZX7); assay: Validation qHTS assay for inhibitors of Activation Induced Cytidine Deaminase (AID): AID signal (AID 1347429)
Sequence of Single-stranded DNA cytosine deaminase (Homo sapiens) (Q9GZX7 whole entry, looked up): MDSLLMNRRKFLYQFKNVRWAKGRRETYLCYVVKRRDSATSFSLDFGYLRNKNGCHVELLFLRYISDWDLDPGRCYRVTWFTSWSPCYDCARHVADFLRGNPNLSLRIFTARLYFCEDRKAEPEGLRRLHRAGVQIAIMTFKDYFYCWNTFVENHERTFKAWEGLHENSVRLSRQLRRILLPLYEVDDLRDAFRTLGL
Summary of the method: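 Steps: dispense AID with UDG; pin-transfer compound up to 114 uM final; add DJC20/DJC23 substrate and hold 4 hr at room temperature; add NaOH, hold 30 min; read FRET signal (540/590 nm).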

[9] = target: Calcium and integrin-binding protein 1 (Homo sapiens) (UniProt Q99828); assay: Validation qHTS for Identification of Calcium Integrin Binding protein 1 (CIB1) Competitor (AID 1508618)
Summary of the method: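 CIB1-GST (1 uM final) in 5 mM HEPES pH 7.4, 125 mM NaCl, 5 mM CaCl2, 0.01% Tween20 was preincubated 15 min at room temperature with compound (up to 114 uM), then FITC-alphaIIb peptide (100 nM) added for 15 min; fluorescence polarization read.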

SMILES | Potency [1] | Potency [2] | outcome [3] | Potency [4] | Potency [5] | Potency [6] | outcome [7] | Potency [8] | outcome [9]
CC(=O)N(O)CCCCCNC(=O)CCC(=O)N(O)CCCCCNC(=O)CCC(=O)N(O)CCCCCN | inactive | inactive | inactive | inactive |  |  |  |  | 
Nc1ccc(C(=O)O)cc1 | inactive |  | inactive | inactive | inactive | inactive |  |  | 
CC(=O)OCC(=O)[C@@]1(O)[C@H](C)C[C@H]2[C@@H]3CCC4=CC(=O)C=C[C@]4(C)[C@@]3(F)[C@@H](O)C[C@@]21C | inactive |  | inactive |  | inactive |  |  |  | 
Oc1c(I)cc(Cl)c2cccnc12 | inactive |  | inactive |  | inactive | inactive |  |  | 
Oc1ccc(Cl)c2cccnc12 | inactive |  | inactive |  | inactive | inactive |  |  | 
CN(C)CC/C=C1/c2ccccc2COc2ccc(CC(=O)O)cc21 | inactive | inactive |  | inactive | inactive | inactive |  |  | 
Cc1c(N(C)CS(=O)(=O)O)c(=O)n(-c2ccccc2)n1C | inactive |  | inactive | inactive | inactive | inactive |  |  | 
CCOC(=O)COc1ccc2c(C)c(CCN(CC)CC)c(=O)oc2c1Cl | 21 µM (active) |  | inactive | inactive | inactive | inactive |  |  | 
CCCCCCC[N+](CC)(CC)CCCCc1ccc(Cl)cc1 | inactive |  | inactive | inactive | inactive | inactive |  |  | 
O=C(Nc1ccc(Cl)c(Cl)c1)C1CC1 | inactive |  | inactive | inactive | inactive | inactive |  |  | 
O=C(OCCOCCO)c1ccccc1Nc1cccc(C(F)(F)F)c1 | inactive |  | inactive | inactive | inactive | inactive |  |  | 
COc1c(C)c2c(c(O)c1C/C=C(\C)CCC(=O)O)C(=O)OC2 | inactive | inactive | inactive | inactive | inactive |  |  |  | 
CC1(C)O[C@@H]2C[C@H]3[C@@H]4C[C@H](F)C5=CC(=O)CC[C@]5(C)[C@H]4[C@@H](O)C[C@]3(C)[C@]2(C(=O)CO)O1 | inactive |  | inactive | inactive | inactive | inactive |  |  | 
O=c1[nH]c(=O)n([C@H]2CCCO2)cc1F | inactive |  | inactive | inactive | inactive | inactive |  |  | 
CC1(C)O[C@@H]2C[C@H]3[C@@H]4C[C@H](F)C5=CC(=O)C=C[C@]5(C)[C@H]4[C@@H](O)C[C@]3(C)[C@]2(C(=O)CO)O1 | inactive | inactive |  | inactive | inactive | inactive |  |  | 
COc1cccc2c1C(=O)c1c(O)c3c(c(O)c1C2=O)C[C@@](O)(C(C)=O)C[C@@H]3O[C@H]1C[C@H](N)[C@H](O)[C@H](C)O1 | 3.33 µM (active) |  | inactive |  | inactive |  |  |  | 

SMILES | Potency [1] | Potency [2] | outcome [3] | Potency [4] | Potency [5] | Potency [6] | outcome [7] | Potency [8] | outcome [9]
COCc1c(C(C)C)nc(C(C)C)c(/C=C/[C@@H](O)C[C@@H](O)CC(=O)O)c1-c1ccc(F)cc1 | inactive |  |  |  |  |  |  |  | 
Oc1ccc(O)cc1 | inactive |  | inactive | inactive | inactive |  | inactive | inactive | inactive
c1ccc(OCc2ccc(CCCN3CCOCC3)cc2)cc1 | inactive |  | inactive | inactive | inactive | inactive |  |  | 
CCCCCCCCCCCCCCCCCC(=O)OCC(O)CO (stereo not drawn) | inactive |  | inactive | inactive | inactive | inactive |  |  | 
CCCC(=O)Nc1ccc(OCC(O)CNC(C)C)c(C(C)=O)c1 (stereo not drawn) | inactive |  | inactive | inactive | inactive | inactive |  |  | 
COC(=O)[C@@H]1CC2=CC(=O)CC[C@]2(C)[C@@]23O[C@@H]2C[C@@]2(C)[C@@H](CC[C@@]24CCC(=O)O4)[C@H]13 | inactive | inactive | inactive | inactive | inactive | inactive |  |  | 
O=C1[C@H]2CCCC[C@H]2C(=O)N1CCCCN1CCN(c2nsc3ccccc23)CC1 | inactive |  | inactive | inactive | inactive | inactive |  |  | 
NC(=O)c1cc[n+](CC2=C(C(=O)[O-])N3C(=O)[C@@H](NC(=O)Cc4cccs4)[C@H]3SC2)cc1 | inactive |  | inactive | inactive | inactive | inactive |  |  | 
CC(=O)O[C@]1(C(C)=O)CC[C@H]2[C@@H]3C[C@H](C)C4=CC(=O)CC[C@]4(C)[C@H]3CC[C@@]21C | inactive | inactive | inactive | inactive | inactive | inactive |  |  | 
CN1CCN(C(c2ccccc2)c2ccccc2)CC1 | inactive |  | inactive | inactive | inactive | inactive |  |  | 
CCCCc1nc(Cl)c(CO)n1Cc1ccc(-c2ccccc2-c2nn[nH]n2)cc1 | inactive |  | inactive | inactive | inactive | inactive |  |  | 
CC/C(=C(/CC)c1ccc(O)cc1)c1ccc(O)cc1 | inactive | inactive |  | inactive | 15.8 µM (active) | inactive |  |  | 
O=C1OC(c2ccc(O)cc2)(c2ccc(O)cc2)c2ccccc21 | inactive |  | inactive | inactive | inactive | inactive |  |  | 
CO/N=C1\CN(c2nc3c(cc2F)c(=O)c(C(=O)O)cn3C2CC2)CC1CN (stereo not drawn) | inactive |  | inactive | inactive | inactive | inactive |  |  | 
Nc1ccn([C@@H]2O[C@H](CO)[C@@H](O)C2(F)F)c(=O)n1 | inactive | inactive | inactive | inactive | inactive | inactive |  |  | 
Cc1ccc(O)c2ncccc12 | inactive |  | inactive |  | inactive | inactive |  |  | 
